In the library only some 19% were active in any assay of this set; here they are far more common.
DT40 TDP1 CPT: qHTS for Inhibitors of human tyrosyl-DNA phosphodiesterase 1 (TDP1): qHTS in cells in presence of CPT; chicken DT40 Tdp1-/-;hTDP1 cells + 20 nM CPT, ATP luminescence, 48 h; Potency, µM (series often up to 46.2 µM), most hits filed as inhibitors; 420,000 compounds, 12% hits; AID 686979, 2013; note: nearly all actives have a fitted effect of over 55% in size
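Cell growth measured by CellTiter-Glo luminescence after a minimum 48 h, 37 C compound exposure with 20 nM CPT in Tdp1-knockout DT40 cells stably expressing hTDP1, seeded 400/well; qHTS titration format.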
TDP1 cell noCPT: qHTS for Inhibitors of human tyrosyl-DNA phosphodiesterase 1 (TDP1): qHTS in cells in absence of CPT. DT40 Tdp1-/- hTDP1 cells, no CPT, ATP luminescence, 48 h. Potency, µM (titrated, usually from 46.2 µM), hits mostly inhibitors. 420,000 compounds, 15% hits. AID 686978, 2013; note: nearly all actives have a fitted effect of over 55% in size
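Camptothecin absent (DMSO only). Human TDP1-complemented DT40 knockout cells, 400 cells/well, 37 °C for minimum 48 hr; ATP measured via CellTiter-Glo, 30 min dark incubation, luminescence.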
HT1080NT lethal: qHTS for induction of synthetic lethality in tumor cells producing 2HG: qHTS for the HT-1080-NT fibrosarcoma cell line; HT-1080-NT fibrosarcoma viability, CellTiter-Glo ATP luminescence, 48 h; Potency, µM (top dose mostly 46.1 µM), most hits filed as cytotoxic; 360,000 compounds, 1.6% hits;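 note: NT is the 2HG producing partner of a matched IDH1 knockdown line; nearly all actives have a fitted effect of over 55% in size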
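Viability of the 2HG-overproducing fibrosarcoma line after 48 hours of compound exposure at 37 degrees C was determined by luminescence with CellTiter-Glo, and concentration-effect curves were then fitted and categorized.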
HT1080 IDH1KD tx: qHTS for induction of synthetic lethality in tumor cells producing 2HG: qHTS for the HT-1080-IDH1KD cell line; AID 686971, 2013; 360,000 compounds, 2% hits; HT-1080 IDH1 knockdown viability, ATP luminescence, 48 h; Potency, µM (doses to about 46.1 µM), usual class: cytotoxic
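HT-1080-IDH1KD cells (IDH1 knocked down), 750/well in RPMI with 5% FBS, treated with compound 48 h at 37 degrees C. Viability by CellTiter-Glo luminescence, normalised to DMSO and no-cell wells; concentration-response curves classed.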
IL-1B inflam inh: qHTS for Inhibitors of Inflammasome Signaling: IL-1-beta AlphaLISA Primary Screen; AID 743279, 2014; activity change, % at 57.5 µM; THP-1 LPS/ATP IL-1B secretion, AlphaLISA, 16 h; active compounds read low; 360,000 compounds, 4.7% hits; in the data active = activity change below about -50%; inconclusive = mostly about -30% to -49%
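Secreted IL-1B measured by AlphaLISA bead assay after 16 h compound exposure of THP-1 cells; compounds (final up to 57.5 uM) added 1 h before LPS (250 ng/mL) and ATP (1.25 mM) stimulation; lower signal means less secretion.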
Hits are given with their value. Unless noted, calls come from the whole dose curve; as a rule, active = well fitted curve in the direction sought with a large enough effect; inconclusive = small, poorly fitted or top-dose-only effect, or another doubt; inactive = no such curve, though single readings can be large; an effect the other way counts as inactive or inconclusive.

`Cc1csc(NC(=O)Cc2ccc(Br)cc2)n1` gave DT40 TDP1 CPT inactive, TDP1 cell noCPT inactive, HT1080NT lethal inactive, HT1080 IDH1KD tx inactive and IL-1B inflam inh inactive.
For N=c1c(C(=O)NCCN2CCOCC2)cc2c(=O)n3ccccc3nc2n1CCc1ccccc1 the results were DT40 TDP1 CPT inconclusive, TDP1 cell noCPT 23µM, HT1080NT lethal inactive, HT1080 IDH1KD tx inactive and IL-1B inflam inh inactive.
For N#C/C(=C\c1cccs1)C(=O)NCc1cccnc1 the results were DT40 TDP1 CPT inactive, TDP1 cell noCPT inactive, HT1080NT lethal inactive, HT1080 IDH1KD tx inactive and IL-1B inflam inh inactive.
Cc1c(/C=N/NC(=O)c2ccccc2O)c2ccccn2c1C(=O)c1ccc(F)cc1 was read as DT40 TDP1 CPT inconclusive, TDP1 cell noCPT 23µM, HT1080NT lethal inconclusive, HT1080 IDH1KD tx inconclusive and IL-1B inflam inh -88.
Screening CCOc1ccc(NC(=O)CS(=O)CC(=O)Nc2cccnc2)cc1 (configuration not stated) returned DT40 TDP1 CPT inactive, TDP1 cell noCPT inactive, HT1080NT lethal inactive, HT1080 IDH1KD tx inactive and IL-1B inflam inh inactive.
Screening COc1ccc(-c2noc(-c3ccccc3Cl)n2)cc1OC returned DT40 TDP1 CPT inactive, TDP1 cell noCPT inactive, HT1080NT lethal inactive, HT1080 IDH1KD tx inactive and IL-1B inflam inh inactive.
Nc1cc(=O)[nH]c(SCc2ccc(Cl)cc2Cl)n1 was read as DT40 TDP1 CPT 8.2µM, TDP1 cell noCPT 7.3µM, HT1080NT lethal inactive, HT1080 IDH1KD tx inactive and IL-1B inflam inh inactive.
Screening COc1ccc(-c2noc(C3CCCN(C(=O)c4cccc(F)c4)C3)n2)cc1 (configuration not stated) returned DT40 TDP1 CPT inactive, TDP1 cell noCPT 18µM, HT1080NT lethal inactive, HT1080 IDH1KD tx inactive and IL-1B inflam inh -69.
For COc1ccccc1NC(=O)c1cnc(SCC(=O)NCCc2ccccc2)n(C)c1=O the results were DT40 TDP1 CPT 16µM, TDP1 cell noCPT 10µM, HT1080NT lethal inactive, HT1080 IDH1KD tx inactive and IL-1B inflam inh inactive.
`Cc1ccc(C)c(NC(=O)c2nc(S(=O)(=O)Cc3ccc(F)cc3)ncc2Cl)c1` gave DT40 TDP1 CPT 1.46µM and TDP1 cell noCPT 2.06µM.
COc1cccc(-c2nn(-c3ccc(C)cc3)cc2C(=O)N(C)CC(=O)Nc2cccc(F)c2)c1 was read as DT40 TDP1 CPT 18µM, TDP1 cell noCPT inconclusive, HT1080NT lethal inactive, HT1080 IDH1KD tx inconclusive and IL-1B inflam inh inactive.
`Cc1nc(Sc2ccc(Cl)cc2)c(C#N)c(C)c1[N+](=O)[O-]` gave DT40 TDP1 CPT inconclusive, TDP1 cell noCPT 10µM, HT1080NT lethal inconclusive and HT1080 IDH1KD tx inconclusive.
For O=C(NCCc1ccc(Cl)cc1)C1CCCN(c2ncnc3c2nc2n3CCCCC2)C1 (configuration not stated) the results were DT40 TDP1 CPT inconclusive, TDP1 cell noCPT inconclusive, HT1080NT lethal inactive, HT1080 IDH1KD tx inactive and IL-1B inflam inh inactive.
`COc1ccc(C/C(C)=N/NC(=S)Nc2ccc(C)c(C)c2)cc1` gave DT40 TDP1 CPT 16µM, TDP1 cell noCPT 16µM, HT1080NT lethal inactive, HT1080 IDH1KD tx inactive and IL-1B inflam inh inactive.
Screening CCCn1c(-c2cccs2)nc2ccccc21 returned DT40 TDP1 CPT inactive, TDP1 cell noCPT inactive, HT1080NT lethal inactive, HT1080 IDH1KD tx inconclusive and IL-1B inflam inh inactive.
Cc1cc(S(=O)(=O)NCc2ccccc2)ccc1OCC(=O)Nc1cccc([N+](=O)[O-])c1 was read as DT40 TDP1 CPT 18µM, TDP1 cell noCPT 21µM, HT1080NT lethal inactive, HT1080 IDH1KD tx inconclusive and IL-1B inflam inh inconclusive.
For CCC(Sc1nc2ccsc2c(=O)n1Cc1ccc(C(=O)O)cc1)C(=O)Nc1ccc(Cl)cc1 (configuration not stated) the results were DT40 TDP1 CPT inconclusive, TDP1 cell noCPT inactive, HT1080NT lethal inactive, HT1080 IDH1KD tx inactive and IL-1B inflam inh inactive.
`Cc1ccc(O)c(C(=O)c2cc(C#N)c(=O)n(Cc3ccccc3)c2)c1` gave DT40 TDP1 CPT 16.4µM, TDP1 cell noCPT 9.2µM, HT1080NT lethal inactive, HT1080 IDH1KD tx inconclusive and IL-1B inflam inh inactive.
Cc1ccsc1-c1cc2nc(NCCCN(C)C)n(C)c(=O)c2s1 was read as DT40 TDP1 CPT 23.1µM, TDP1 cell noCPT 23.1µM, HT1080NT lethal 5.8µM, HT1080 IDH1KD tx inconclusive and IL-1B inflam inh inactive.
Screening C[C@@H]1CC=C[C@H]2[C@H]1C(=O)N(Cc1ccccc1)[C@H]2c1ccc(C(F)(F)F)cc1 returned DT40 TDP1 CPT inconclusive, TDP1 cell noCPT 21µM, HT1080NT lethal inactive, HT1080 IDH1KD tx inactive and IL-1B inflam inh inactive.
Cc1ccc(C(=O)NCC(c2ccc(Cl)cc2)N2CCCCC2)cc1 (configuration not stated) was read as DT40 TDP1 CPT 12µM and TDP1 cell noCPT 13µM.
`CCc1ccc(C(C)NC(=O)c2ccncc2)cc1` (configuration not stated) gave DT40 TDP1 CPT inactive, TDP1 cell noCPT inconclusive, HT1080NT lethal inactive, HT1080 IDH1KD tx inactive and IL-1B inflam inh inactive.
For O=C1c2cc(Cl)ccc2OC2(CCNCC2)C12CC(c1ccc(Cl)cc1)=NO2 (configuration not stated) the results were DT40 TDP1 CPT 18.4µM, TDP1 cell noCPT 18.4µM, HT1080NT lethal inactive, HT1080 IDH1KD tx inactive and IL-1B inflam inh inconclusive.
`CCCCN(CCCC)S(=O)(=O)c1ccc(NC(=O)c2cccs2)cc1` gave DT40 TDP1 CPT 26µM, TDP1 cell noCPT 21µM, HT1080NT lethal inconclusive, HT1080 IDH1KD tx inconclusive and IL-1B inflam inh -85.
COc1ccc(Oc2ncc3nc(-c4ccc(F)cc4)c(=O)n(CCC#N)c3n2)cc1 was read as DT40 TDP1 CPT inactive and TDP1 cell noCPT inactive.
CCCCN1C2=C(C(=O)CCC2)C(c2ccc(Cl)c(Cl)c2)C2=C1c1ccccc1C2=O (configuration not stated) was read as DT40 TDP1 CPT 16µM, TDP1 cell noCPT inconclusive, HT1080NT lethal inactive, HT1080 IDH1KD tx inactive and IL-1B inflam inh inactive.
Screening CCn1c(CNc2ccc(Cl)cc2)nnc1SCc1ccccc1 returned DT40 TDP1 CPT inconclusive, TDP1 cell noCPT inconclusive, HT1080NT lethal inactive, HT1080 IDH1KD tx inactive and IL-1B inflam inh -76.4.
COC(=O)c1cn(C(=O)c2cc(C)cc(C)c2)c2ccccc12 was read as DT40 TDP1 CPT inconclusive, TDP1 cell noCPT inconclusive, HT1080NT lethal inactive, HT1080 IDH1KD tx inactive and IL-1B inflam inh inactive.
Screening COP(=O)(OC)OC(C(=O)c1ccccc1)c1ccc(Cl)cc1 (configuration not stated) returned DT40 TDP1 CPT inactive, TDP1 cell noCPT inactive, HT1080NT lethal inactive, HT1080 IDH1KD tx inactive and IL-1B inflam inh inactive.
